The source of these data is PubChem BioAssay AID880 (National Center for Advancing Translational Sciences (NCATS), 2007).

SMILES strings stand for the structures. Hit rate of the full screen: of about 230,000 compounds, about 1,000 (0.43%) were called active. Calls come from the whole dose curve; as a rule, active = well fitted inhibition curve with a large enough effect (not every such curve was filed as active); inactive = no such curve, though single readings can be large or run the other way. This excerpt belongs to a sample that is enriched for actives.
% is set by controls: 0 for no effect and ±100 for the full control effect; potency is the fitted concentration of half-maximal effect.

In the experiment the target is Guanine nucleotide-binding protein G(i) subunit alpha-1 (Homo sapiens) (UniProt P63096). The experiment in a line: qHTS Assay for Inhibitors of RGS12 GoLoco Motif Activity (Red Fluorophore). Note: nearly all actives have a fitted effect of over 30% in size. Conditions: Gai1:RGS12 GoLoco peptide FP, rhodamine, 10 min; series mostly up to 61.6 µM; activity, negative = inhibition: at the top concentration. The source says: Assay Submitter: Siderovski, David P, University of North Carolina at Chapel Hill
Sequence of Guanine nucleotide-binding protein G(i) subunit alpha-1 (Homo sapiens) (P63096 whole entry, looked up): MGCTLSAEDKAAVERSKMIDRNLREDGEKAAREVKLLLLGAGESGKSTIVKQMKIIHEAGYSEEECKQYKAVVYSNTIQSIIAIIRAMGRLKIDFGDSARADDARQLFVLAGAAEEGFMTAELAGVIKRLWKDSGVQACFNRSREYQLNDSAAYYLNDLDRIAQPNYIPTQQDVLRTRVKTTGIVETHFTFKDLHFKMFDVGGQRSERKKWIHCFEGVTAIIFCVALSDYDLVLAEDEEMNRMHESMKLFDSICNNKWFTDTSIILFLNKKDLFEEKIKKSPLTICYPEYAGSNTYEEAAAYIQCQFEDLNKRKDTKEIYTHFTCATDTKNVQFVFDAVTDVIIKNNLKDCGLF
Screening Center PI: Austin, C.P.
Screening Center: NIH Chemical Genomics Center [NCGC]
G-protein-coupled receptors (GPCRs) are major targets for drug discovery. The regulator of G-protein signaling (RGS)-protein family has important roles in GPCR signal transduction. RGS proteins contain a conserved RGS-box, which is often accompanied by other signaling regulatory elements. RGS proteins accelerate the deactivation of G proteins to reduce GPCR signaling; however, some also have an effector function and transmit signals. Combining GPCR agonists with RGS inhibitors should potentiate responses, and could markedly increase the agonist's regional specificity. The diversity of RGS proteins with highly localized and dynamically regulated distributions in brain makes them attractive targets for pharmacotherapy of central nervous system disorders. […] A complex of Gai1 and fluorescently labeled G-alpha-binding peptide (the "GoLoco motif") derived from RGS12 is incubated with library members. Inhibitors of the binding are detected by a decrease in the fluorescence polarization (FP) of the fluorophore. Protein was supplied by Prof. David Siderovski, University of North Carolina at Chapel Hill.
Assay Buffer: 10 mM Tris-HCl, 150 mM NaCl, 0.1 mM GDP (prepared fresh), and 0.05% NP40 at pH 7.5.
15 nM Rhodamine labeled peptide/25 nM protein in columns 1, 2, 5 - 48. Titration of unlabeled peptide control ([H][…][NH2], custom synthesized and HPLC-purified by Tufts University Core Facility) from 20 mM, then 1:2 dilution, 16-point in duplicate, pin-transferred to column 2, rows 1 to 32. Column 1 is neutral.
Rhodamine-labeled peptide (Rhodamine-[…]-NH2) was custom-synthesized and HPLC-purified by Invitrogen (Carlsbad, CA).
Four uL of reagents were dispensed to 1536-well Greiner black solid-bottom plates. Compounds and controls (23 nL) were transferred via Kalypsys PinTool. The plates were incubated for 10 min at room temperature, and then read on ViewLux (Perkin-Elmer) High-throughput CCD imager using BODIPY for the rhodamine-labeled decapeptide probe. During dispense, reagent bottles were kept submerged into 4 deg C water bath and all liquid lines were covered with aluminum foil to minimize probe and protein degradation. All screening operations were performed on a Kalypsys robotic system (Kalypsys, Inc., San Diego, CA) containing one RX-130 and two RX-90 anthropomorphic robotic arms.
(In general: qHTS replaces the single test concentration by a dilution series.)
For `Cc1cc(-c2ccc(N)c(C)c2)ccc1N`, the Potency was 25.1 µM (active).
For the compound `CO[C@@H]1C[C@@H](C[C@H]2CC[C@H](C)[C@@H]([C@@H](C)C(=O)O)O2)O[C@]2(O[C@](C)([C@H]3CC[C@@](C)(C4OC([C@H]5O[C@@](O)(CO)[C@H](C)C[C@@H]5C)C[C@@H]4C)O3)C[C@H]2C)[C@@H]1C` (stereo not given in full), the “activity, negative = inhibition” value was 2.64% (inactive).
The same measure, in the same setting: the figure for `CN(C)C1C(=O)C(C(N)=O)=C(O)[C@@]2(O)C(=O)C3=C(O)c4c(O)cccc4[C@@](C)(O)C3C[C@@H]12` (stereo not given in full) is 0.74% (inactive).
Still for that read-out and setting: the figure for `CC(C)(O)/C=C\C(=O)[C@](C)(O)[C@H]1[C@H](O)C[C@]2(C)[C@@H]3CC=C4[C@@H](C=C(O)C(=O)C4(C)C)[C@]3(C)C(=O)C[C@@]12C` is 6.59% [at 14.2 µM] (inactive).
For `CNC(C)[C@@H](O)c1ccccc1` (stereo not given in full), the Potency was 7.94 µM (active).
`OC(CNC1CCCCC1)c1ccccc1` (stereo not given): the “activity, negative = inhibition” value is 5.96% (inactive).
Still for that read-out and setting: the figure for `O=C(O)C1C2CCC(O2)C1C(=O)O` (stereo not given) is 10.6% (inactive); for `CCCCN1C2CCC1CC(OC(c1ccc(F)cc1)c1ccc(F)cc1)C2` (stereo not given) it is 8.26% (inactive).
Same read-out and setting: the same measure for `ClC(Cl)=C(Cl)C(Cl)=C(Cl)Cl`: 5.03% (inactive); for `CC(C)CC(C)Nc1ccc(Nc2ccccc2)cc1` (stereo not given): 0.206% (inactive).
Same read-out and setting: the same measure for `CC(C)CCC1(CCN)C(=O)NC(=O)NC1=O`: 2.09% [at 14.2 µM] (inactive); for `CC(C)(Cc1c[nH]c2ccc(Cl)cc12)NCCOc1ccccc1OCC1CC1`: “inactive”.
Take `NCC[Se][Se]CCN`: the Potency was 0.631 µM (active).
In the case of `COc1ccccc1N=C1SCCCN1C`, the Potency is 3.16 µM (active).
Consider `CCN(CC)CCn1ncc2c(N)ncnc21`, for which the activity, negative = inhibition is 8.05% [at 14.2 µM] (inactive).
On the same count and under the same terms, the figure for `C[C@H](Br)C(=O)N[C@H](CO)C(=O)O` is 5.42% [at 14.2 µM] (inactive).
Same read-out and setting: the figure for `Fc1ccc(C(OCCN2CCN(C/C=C\c3ccccc3)CC2)c2ccc(F)cc2)cc1` is 12.7% (inactive).
On the same count and under the same terms, the same measure for `CS(=N)(=O)CC[C@H](N)P(=O)(O)O` (stereo not given in full): 3.42% [at 14.2 µM] (inactive).
For the compound `CN(C)[C@@H]1C(=O)C(C(N)=O)=C(O)[C@@]2(O)C(=O)C3=C(O)c4c(O)cccc4[C@@](C)(O)C3CC12` (stereo not given in full), the “activity, negative = inhibition” value was -6.35% (inactive).
For the compound `CC(=O)c1c(O)c(C)c(O)c(Cc2c(O)c3c(c(C(=O)/C=C\c4ccccc4)c2O)OC(C)(C)C=C3)c1O`, the “activity, negative = inhibition” value is 5.48% (inactive).
The same measure, in the same setting: the same measure for `C[C@@]12CC[C@H](O)C[C@@H]1CC[C@@H]1[C@@H]2CC[C@@]2(C)[C@@H](C3=CC(=O)OC3)[C@H](O)C[C@]12O`: 3.75% [at 14.2 µM] (inactive); for `CN1[C@@H]2CC[C@H]1CC(OC(=O)c1cc(Cl)cc(Cl)c1)C2` (stereo not given in full): -5.38% (inactive).
Same read-out and setting: the figure for `CC(C)(c1ccccc1)c1ccc(O)cc1` is -5% (inactive).
With `CC(=O)OC1C2CCC3C1(CC(O)[C@@]1(O)[C@@H](CC(O)C1(C)C)[C@]3(C)O)C[C@@]2(C)O` (stereo not given in full), the Potency is 25.1 µM (active).
On to `C[N+]12CN3CN(CN(C3)C1)C2`, for which the Potency is 8.91 µM (active).
As to `Cc1ccc(S(=O)(=O)O[C@H]2CN3CCC2CC3)cc1`, the activity, negative = inhibition was -0.505% [at 14.2 µM] (inactive).
On the same count and under the same terms, the figure for `COc1ccccc1N=Nc1c(O)[nH]c(=S)[nH]c1=O` is 28.9% (inactive); for `O=C(O)C(=O)Cc1ccc2c(c1)OCO2` it is -7.42% [at 14.2 µM] (inactive).
Same read-out and setting: the figure for `CC[C@@](O)(C(=O)O)c1cc2n(c(=O)c1CO)Cc1cc3ccccc3nc1-2` is -0.459% [at 14.2 µM] (inactive).
With `CC(=O)O[C@H]1CC[C@@]2(C)[C@@H](CC[C@H]3[C@H]2CC(=O)[C@]2(C)[C@@H]3C[C@@H](N3CC3)[C@H]2C(C)=O)C1`, the activity, negative = inhibition was 4.86% [at 14.2 µM] (inactive).
